# Compounds with a hit are over-represented: about 20% of the library has one in this group of screens.
# HCMV inh = human cytomegalovirus inhibition. actives 4.5% (n = 410,000). HFF cells, HCMV-luciferase reporter, 72 h; hits give low values. activity change, negative = inhibition, % at 57.5 µM. AID 1259415; in the data active = activity change below about -60%; inconclusive = no clear call, values can overlap the other calls; inactive = above about -39%; also: % is scaled to controls: 0 for no effect and ±100 for the full control effect
#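 Screen run at 2 compound doses on HFFs infected with reporter HCMV, MOI 1 PFU/cell. Luciferase activity from cell lysates at 72 h post infection gave inhibition relative to buffer-only and Salinomycin wells.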
# Pf growth 48h = P. falciparum growth inhibition at 48 hours (one generation); P. falciparum luciferase growth in erythrocytes, 48 h; Potency, µM (doses to about 28.7 µM), for inactives: at the top dose activity change, negative = inhibition, usual class: inhibitors; actives 5.9% (n = 310,000); AID 504832; also: potency is read from the fitted curve at half-maximal effect; % is scaled to controls: 0 for no effect and ±100 for the full control effect
#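 Erythrocytes infected with P. falciparum carrying an integrated firefly luciferase reporter (2% hematocrit, 0.1% parasitemia final) were exposed to compounds in RPMI 1640 with 0.5% Albumax at 37 C, 5% CO2. Growth inhibition was scored as reduced luminescence.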
# Shiga inhibitor = blocks Shiga toxin action in Vero cells; Vero cells, Shiga toxin protein synthesis inhibition reporter; inhibition, % at 38.7 µM; actives 9.2% (n = 290,000); AID 2315; in the data active = inhibition mostly above about 28%, no sharp cut-off; inactive = mostly below about 43%; also: 0% is about no effect
# CHX counter = counter-screen hit for Shiga toxin inhibitors, cycloheximide. AID 2314. max response, %. actives 12% (n = 300,000). cell reporter, cycloheximide protein synthesis inhibition counterscreen; in the data active = max response mostly above about 13%, no sharp cut-off; inactive = mostly below about 14%; also: read at 38.3 µM for the half of the compounds with a filed dose; 0% is about no effect
# Pf growth 96h = inhibits malaria parasite growth, 96 h. P. falciparum luciferase reporter growth, 96 h. Potency, µM (titrated, usually from 28.7 µM), for the others: at the top dose activity change, negative = inhibition, hits mostly inhibitors. actives 6.9% (n = 320,000); also: potency is read from the fitted curve at half-maximal effect; % is scaled to controls: 0 for no effect and ±100 for the full control effect
#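 Delayed-death screen, second-generation endpoint: infected erythrocytes, 2% hematocrit, 0.05% parasitemia final; 96 hours at 37 C, 5% CO2; luciferase detection reagent; luminescence decrease equals reduced growth.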
# * marks the source's active call; other numbers are inactive results; ? = inconclusive; · = no result shown. Unless noted, calls follow the shape of the dose curve; as a rule, active = well fitted inhibition curve with a large enough effect; inconclusive = small, poorly fitted or top-dose-only effect, or another doubt; inactive = no such curve, though single readings can be large or run the other way.
SMILES,HCMV inh,Pf growth 48h,Shiga inhibitor,CHX counter,Pf growth 96h
Cc1cccc(N2CC(C)Cn3c2nc2c3c(=O)n(CC(=O)O)c(=O)n2C)c1 (stereo unspecified),19,·,·,·,·
O=C(C=Cc1ccccc1O)c1ccccc1O,20,·,·,·,·
O=C(CCC1CCCC1)N1CCc2c([nH]c3ccccc23)C1c1ccc(Cl)cc1 (stereo unspecified),-69*,·,·,·,·
CCNc1ccc(C2(O)C(=O)c3ccccc3C2=O)cc1,21,16%,-14,16,14%
N#C/C(=C/c1ccc2c(c1)OCO2)C(=O)Nc1ccc(O)cc1,?,0%,54,49*,?
COc1ccc(OCc2cc(C(=O)N(C)CC3CCCCO3)no2)c(Cl)c1 (stereo unspecified),?,50%,79*,48*,?
Cn1cc(C(=O)N/N=C/c2ccc(Br)c([N+](=O)[O-])c2)c2ccccc21,?,?,8,1,?
O=C(CSc1nnc(NC(=O)c2cccc(F)c2)s1)NCc1ccco1,37,6%,20,4,44%
CCN1CCN(c2cc(C)c3cc(NC(=O)c4cc(Br)ccc4Cl)ccc3n2)CC1,-72*,·,·,·,·
COCc1cccc(-c2csc(C(O)c3ccc(OC)cc3)n2)c1 (stereo unspecified),8,·,·,·,·
Cc1ccc(-c2cc(-c3ccc4c(c3)OCO4)c(C#N)c(N)n2)o1,51,?,4,-1,·
COc1ccc(-c2nn(-c3ccccc3)cc2C(N)=O)cc1OC,9,42%,·,6,15µM*
COc1nc(-c2ccccc2)ccc1-c1noc(-c2ccccc2Br)n1,15,·,·,·,·
COc1ccc(-c2cc(C(=O)N3CCc4ccccc4C3)no2)cc1,-32,12%,88*,28*,?
O=C(c1cccc(S(=O)(=O)N2CCCCC2)c1)N1CCN(Cc2ccccc2)CC1,7,?,·,·,?
CCOC(=O)c1cc(-c2ccc([N+](=O)[O-])cc2)nc2c1c(=O)[nH]c(=O)n2Cc1ccccc1,-4,23%,-9,-3,23%
CCOc1ccc(N2C(=O)CC(SC(=NC)Nc3ccc(F)cc3)C2=O)cc1 (stereo unspecified),-4,?,-4,-2,9.3µM*
Cc1cccc(NC(=S)NC(NC(=O)OCc2ccccc2)C(Cl)(Cl)Cl)c1 (stereo unspecified),-22,-7%,-23,-1,-12%
CC(C)CC(=O)NC(NC(=S)Nc1ccccc1)C(Cl)(Cl)Cl (stereo unspecified),53,13µM*,-4,1,3%
CC(=O)CC1(OC(C)=O)C(=O)N(C)c2ccccc21 (stereo unspecified),-64*,-27%,1,-2,0%
CC(=O)N=c1sccn1CC(=O)c1ccc([N+](=O)[O-])cc1,0,5%,-4,-3,-10%
CC1CCCCN1Cc1c(O)ccc2c(=O)c(-c3ccc(Cl)cc3)c(C(F)(F)F)oc12 (stereo unspecified),-2,·,·,·,·
CCCCCC(=O)Nc1ccc2oc(-c3cncc(Br)c3)nc2c1,69,28%,31,26*,?
Nc1ccc(NC(=O)c2cccs2)cc1,3,32%,23,21*,-8%
CC1CCCCC1NC(=O)Cn1cnc2sccc2c1=O (stereo unspecified),-1,-4%,·,·,-7%
SMILES,HCMV inh,Pf growth 48h,Shiga inhibitor,CHX counter,Pf growth 96h
COc1ccc(-c2cc(C(=O)NCC3CCCO3)c3ccccc3n2)cc1 (stereo unspecified),-2,50%,29,16,19%
COc1ccc(F)cc1NC(=O)C1CCN(c2nc(-c3ccc(OC)c(OC)c3)no2)CC1,-1,·,·,·,·
CC1CC(NC(=O)c2cc3c(=O)n4ccccc4nc3n2C)CC(C)(C)C1 (stereo unspecified),?,12µM*,-2,-3,0%
CS(=O)(=O)c1nc(-c2ccccc2)cc(C(F)(F)F)n1,-98*,-17%,-7,-6,11%
CC(C(=O)Nc1ccc(N(C)C)cc1)N1C(=O)c2ccccc2S1(=O)=O (stereo unspecified),7,2%,·,·,?
NC1=C(Cl)C(=O)c2ccc(S(N)(=O)=O)cc2C1=O,-101*,·,·,·,·
O=C(COc1ccc2ccccc2c1)NC1CC(=O)N(c2ccc(F)cc2)C1 (stereo unspecified),43,·,·,·,·
CCn1cc(C(=O)OCC(=O)Nc2cc(OC)cc(OC)c2)c(=O)c2ccc(C)nc21,-37,·,·,·,·
O=C1NC(=S)NC1=Cc1ccco1,-23,·,·,·,·
CCOC(=O)CN(C(=O)COc1nc(C)cc(C)c1C#N)c1ccc(F)cc1,-34,-45%,8,6,?
CCOC(=O)c1ccc2c(c1)nc(SCC(=O)N1CCCCC1)n2CC,-27,0%,18,13,12µM*
Cc1ccc(OCCn2c(=O)oc3ccc(C)cc32)cc1,-22,0%,24,20*,9%
Nc1nc2ccc(Cl)cc2o1,4,·,·,·,·
CCOC(=O)C1=C(C)N=c2s/c(=C\c3cccn3C)c(=O)n2C1c1cccc(OC)c1OC (stereo unspecified),10,2.1µM*,17,1,?
Cc1cc(-c2nnc(CCC(=O)NCc3cccc(C(F)(F)F)c3)o2)no1,45,-20%,29,21*,?
CS(=O)(=O)c1ccc2nc(NC(=O)CC3CCCC3)sc2c1,6,?,53*,24*,15%
CCn1c(=O)cc(SCC(=O)NCc2cccnc2)c2ccccc21,65,36%,-15,3,9.3µM*
COc1ccc(CCNC(=O)CCn2c(=O)c3ccccc3n(CC(=O)Nc3ccccc3F)c2=O)cc1OC,8,·,·,·,·
O=C1OC(C(=O)Nc2ccccc2)Cc2ccccc21 (stereo unspecified),24,45%,64*,41*,67%
O=C(/C=C/c1cccc([N+](=O)[O-])c1)NC1CC2CCC1C2 (stereo unspecified),18,19%,34,19*,59%
O=C1CC(c2ccccc2)Sc2nc3ccccc3n21 (stereo unspecified),-4,340%,99*,41*,28%
COc1cccc(C(=O)Nc2ncc3c(n2)CC(C)CC3=O)c1 (stereo unspecified),18,13%,71*,40*,6%
O=C(NC(=S)Nc1ccccc1N1CCOCC1)c1ccc(-c2cc(Cl)ccc2Cl)o1,40,12%,-10,-5,209%
Oc1ccc2ccccc2c1-c1sc(Nc2ccccc2)n[n+]1-c1ccc(F)cc1,8,?,-4,1,?
CC(=O)Nc1sc(C)c(C)c1CN1CCN(Cc2ccccc2)CC1,51,?,10,11,4.1µM*
SMILES,HCMV inh,Pf growth 48h,Shiga inhibitor,CHX counter,Pf growth 96h
COc1ccc(C(O)c2nc(-c3ccoc3)cs2)cc1 (stereo unspecified),-12,·,·,·,·
O=c1[nH]c(-[n+]2ccccc2)c(/C=N/N=C(\[O-])c2ccccc2)s1,0,14%,41*,19*,0%
COc1ccc(-c2nc3ccncc3[nH]2)cc1OC,87,0%,-4,9,13%
CCN1CCN(c2cc(C)c3cc(NC(=O)c4ccc(Br)o4)ccc3n2)CC1,28,2.3µM*,102,15*,25%
N#CSCC(=O)N1c2ccccc2CCc2ccccc21,-102*,?,-15,-1,39%
CCC(C)(C)n1nnnc1C(c1cc2ccc(OC)cc2[nH]c1=O)N1CCN(C2CCCCC2)CC1 (stereo unspecified),-14,10µM*,-17,-6,·
O=C(c1cc(S(=O)(=O)N2CCOCC2)ccc1F)N(CCc1ccccc1)Cc1ccccc1,-17,9.3µM*,·,·,?
CC(=O)Nc1ccc(S(=O)(=O)N2CCN(C(=O)N3CCCC3)CC2)cc1,-21,5%,-3,-2,30%
O=C(Nc1ccc(F)cc1F)N1CCCCCC1,-5,49%,23,27*,-21%

# Screening results as filed in PubChem.
